Measurements as given in ChEMBL document CHEMBL3988442, “University of Dundee, Small-Polar-MMV Screening Library” (2021).
In all, about 38,000 compounds went through this assay and about 1,200 (3.2%) showed an effect of 50% or more. The median lay at about -58%. Many of the other results were omitted from the sample, so strong results are more common in it than they were.

What follows are compounds tested on Plasmodium falciparum (assay: Calibr Malaria Delayed Death Assay SOP). Conditions: concentration 4.99e-06 (unit not given; other assays of the set use mol/L).
Type: functional, organism-based
Design: scale not given: in the data most compounds retested in dose-response had high values

Compound	Percent Effect [%]
COCCN1CCN(CCCS(C)(=O)=O)CC1C (stereo not drawn)	-45.99
CCOc1ccc(-c2cc(CCN)ccc2OC)cc1	-62.01
CCOC[C@]12COC[C@H]1CN(Cc1cccc(OC)c1)C2.O=C(O)C(F)(F)F	-1.674
O=C(O)C(F)(F)F.O=C1COC2(CCN(c3ncccn3)CC2)CN1Cc1ccccn1	-77.45
O=C(c1cccc2cn[nH]c12)N1CCCC1c1noc(C2CC2)n1 (stereo not drawn)	-53.04
O=C(C1CCC1)N1C(CN2CCOCC2)[C@]2(O)CC[C@H]1CC2 (stereo partly drawn)	-122.6
OC1(CNCc2ccc(F)c(C(F)(F)F)c2)CCOC1 (stereo not drawn)	-5.548
CC(=O)C1(c2ccccc2)CCN(C(=O)C2CNCCO2)CC1 (stereo not drawn)	-83.28
Cc1nc[nH]c1CN1CCC(C2CCN(CCc3ccccc3)C2)CC1 (stereo not drawn)	9.569
COc1ccc(-c2ccccc2CN)c(OC)c1	59.74
CCOCc1ccc(CNC2=NCCCN2)cc1.I	55.49
Cc1cccc(C)c1OCCCN1CCN(CC2CCCO2)CC1 (stereo not drawn)	11.15
CC(C(=O)NCc1cn2cc(Br)ccc2n1)S(C)(=O)=O (stereo not drawn)	-87.47
Cc1nc(CNC(=O)NC2CCN(c3ncccn3)CC2)cs1	-218.9
c1cc(-c2cscn2)cc(N2CCC(NCCc3cccs3)CC2)c1	23.18
CC(C)OC(=O)N1CCC(c2nnc(Cn3ccnc3)n2C)CC1	-243.5
CC(C)N1CCC(Cc2cc(-c3cc(F)ccc3C(=O)O)ncn2)C1 (stereo not drawn)	-123.1
CS(=O)(=O)CCCN(CCCO)C1CCc2ccccc21 (stereo not drawn)	-127.8
O=C(O)C(F)(F)F.O=C(c1cccnc1)N1CCC2(CC1)CC(Oc1ccccc1)CO2 (stereo not drawn)	-74.94
CN(C)c1ccc(CNC2=NCCCN2)cc1.I	-57.09
CC(N)Cc1ccccc1Sc1ccccc1.O=C(O)/C=C\C(=O)O (stereo not drawn)	77.8
c1ccc2sc(N3CCCN(c4ncnc5c4CCNC5)CC3)nc2c1	85.14
CN(Cc1cccnc1)Cc1cncc2c1CCN(c1ccccn1)C2.Cl.Cl.Cl	-32.27
COCC1c2c(cnn2C)CCN1C(=O)c1cccn1C.O=C(O)C(F)(F)F (stereo not drawn)	-111.1
CCc1n[nH]c(C2CN(C(=O)CCCn3cccn3)CCO2)n1 (stereo not drawn)	-94.04
CCSc1ncc(-c2cc(C3CCC3)nc(N)c2C#N)cn1	-33.43

Compound	Percent Effect [%]
CN(Cc1cc2n(n1)CCNC2)Cc1n[nH]c2c1CCC2	-20.1
Cc1cnn(CC(=O)N(CC2CN(C)CCO2)c2nccs2)c1 (stereo not drawn)	-66.52
CCN(C)C(=O)c1cccc(C(=O)N(C)Cc2cccc(O)c2)c1	-54.27
COCC1CN(Cc2ccsc2)Cc2cnn(C)c21 (stereo not drawn)	-44.18
Fc1ccccc1OC1CCN(CCn2cc3ccccc3n2)CC1	-71.75
Cn1cccc1C(=O)N1CCN(Cc2cccnc2)c2ncccc2C1.O=C(O)C(F)(F)F.O=C(O)C(F)(F)F	-59.69
COc1cccc(CN2CCCCCC2c2cccc(F)c2)c1O (stereo not drawn)	55.91
CCN1CCCC2(CCN(Cc3nnc(C4CC4)o3)C2)C1=O (stereo not drawn)	-40.49
O=C(c1cccnc1SC/C=C/c1ccccc1)N1CC[C@H](O)C1	-73.62
C[C@]1(O)CCN(Cc2cccnc2)C[C@@H]1Oc1cccc(F)c1	9.643
Cc1nn(C)c(C)c1CC(=O)N1CCCC1Cn1cccn1 (stereo not drawn)	-102.7
COc1ccccc1CNC(=O)COc1ccc2c(c1)OCC2O (stereo not drawn)	-166.7
Cc1nc(CC2CCN(C(=O)C(c3ccccc3C)N(C)C)CC2)no1 (stereo not drawn)	-27.12
Cc1cnc(N2CC[C@@H]3OC(COCC(=O)N(C)C)CC[C@@H]32)nc1.O=C(O)C(F)(F)F (stereo partly drawn)	-36.79
COCC(Nc1nc(N(C)C)nc2c1CCNCC2)c1ccccn1 (stereo not drawn)	-46.74
COc1ccc(-c2nnsc2C(=O)N2CCOCC2)cc1	-93.54
O=C(C1CCC2(CCN(Cc3cccnc3)CC2)CO1)N1CCCC1.O=C(O)C(F)(F)F.O=C(O)C(F)(F)F (stereo not drawn)	-51.34
O=C(NCc1ccc(Cl)cc1Cl)NCC1(O)CCSC1 (stereo not drawn)	0.496
COc1cccc(CNC(=O)c2cc(C)nc(N3CCCC3)n2)c1	-64.99
CCCN(Cc1cccnc1)C1CC(C)(C)NC(C)(C)C1.O=C(O)CC(O)(CC(=O)O)C(=O)O	76.54
CN1CCN(CCNC(=O)C(OC2CCCC2)c2ccccc2)CC1 (stereo not drawn)	38.55
Cc1ccc(S(=O)(=O)Nc2ccc(-n3ccnc3C)nc2)cc1N(C)C	-25.67
CC(C)(CNC(=O)C1(c2cccc(Br)c2)CCOCC1)C(=O)O	-116.6
Cc1nc[nH]c1CN1CCCN(c2nc3ccccc3s2)CC1	54.13
Cc1cc(NC(=O)NCCOc2ccc(Cl)cn2)no1	-49.88
CN1CCC2(CCN(S(=O)(=O)c3ccc(-c4cnco4)s3)CC2)C1	67.52

Compound	Percent Effect [%]
CC(Cn1cccn1)NCc1csc(Cc2ccccc2)n1 (stereo not drawn)	5.726
OC1(CNCc2ccc(F)c(C(F)(F)F)c2)CCSCC1	54.72
O=C(c1cccnc1SC/C=C/c1ccccc1)N1CCOCC(O)C1 (stereo not drawn)	53.57
CC(C)COC(=O)N1[C@@H](c2ccco2)[C@@H](CO)C[C@]12CCCCNC2=O	-86.33
CC(C)N1CCC(CNC(=O)COc2ccc(F)cc2F)C1 (stereo not drawn)	52.83
COCCN(Cc1ccccc1)C(=O)c1csc(-c2nnc[nH]2)n1	-56.87
NCc1ccccc1Sc1ccc(O)cc1.O=C(O)/C=C\C(=O)O	55.63
COc1cccc(Cn2cc(N3C(=O)[C@H]4CCCC[C@H]4C3=O)cn2)c1	-60.69
CC(=O)Nc1cccc(-c2ccccc2CCN)c1	-111.2
CCN1CCCC(O)(CN(C)Cc2ccc(C)o2)C1 (stereo not drawn)	18.1
COc1cc(OC)nc(N2CCCC(c3nccn3CCN(C)C)C2)n1 (stereo not drawn)	-26.11
CNC(C)Cc1ccccc1Sc1ccc(O)cc1.Cl (stereo not drawn)	87.88
Cc1noc(C(C)C)c1C(=O)N1CCOCC1CC(=O)c1ccco1 (stereo not drawn)	-42.91
CCn1ncc2c1C(COC)CN(Cc1cnn(C)c1)C2 (stereo not drawn)	-1.77
Cc1cc2n(n1)CC(CNC1CCN(Cc3ccccc3C)CC1)CN2 (stereo not drawn)	70.36
Cc1nn(C)c2c(=O)n(CC(=O)NCCN3CCCCCC3)ccc12	8.921
Cc1nonc1CN(C)Cc1nc(-c2cccc(F)c2F)oc1C	-82.79
CN(CC1Cc2ccccc2CN1C)c1nc(N)nc2c1CCNCC2 (stereo not drawn)	-16.74
CC[C@H](C)[C@@H](CO)NC(C)Cc1ccccc1F (stereo partly drawn)	48.98
COCCNc1nc2c(c(NCc3ccncc3)n1)CCNCC2	12.96
CCC1CN(CC(=O)N2CCCC2)CCN1CCOC (stereo not drawn)	-62.36
CC[C@@H]1N(Cc2nccs2)CCC[C@]12CCC(=O)N2CCOC.O=C(O)C(F)(F)F	-51.09
O=C(O)C(F)(F)F.O=C(O)C(F)(F)F.O=C(O)C(F)(F)F.c1cc(COC[C@]23COC[C@H]2CN(Cc2ccncc2)C3)ccn1	-128.8
Cc1cc(S(=O)(=O)N2CCCc3ccccc32)sc1C(=O)O	-124.8
COc1ccccc1CC(C)CC(=O)O (stereo not drawn)	-155.2
CC(C)C(=O)NS(=O)(=O)CCc1ccccc1	-111.2

Compound	Percent Effect [%]
Cc1ccc(N2CC[C@H]3C[C@H](C(=O)NCc4ccco4)O[C@H]3C2)nn1.O=C(O)C(F)(F)F	-18.7
COCCN1CCC(CNC(=O)CCc2cc(F)ccc2F)C1 (stereo not drawn)	-6.086
COCC1CCN(C(=O)c2cn(Cc3ccccc3F)nn2)CC1	-60.58
CCCNc1ncc(-c2cc(C3CC3)nc(N)c2C#N)cn1	54.19
CCc1ncc2c(n1)CN(CC(=O)Nc1ccncc1)CC2	-164.3
N[C@H]1CN(S(=O)(=O)c2cccnc2)C[C@@H]1C1CC1	-65.5
COc1ccc(CN(Cc2cncn2C)CC2CCCO2)cc1.O=C(O)CC(O)(CC(=O)O)C(=O)O (stereo not drawn)	-5.826
OC(CNc1ncnc2c1CCNCC2)C(F)(F)F (stereo not drawn)	-185.3
O=C(O)C(F)(F)F.O=C(c1ccc(O)cc1)N1C[C@@H]2OCCN(c3ncccn3)[C@@H]2C1	6.308
CN(Cc1cc2n(n1)CCNC2)Cc1n[nH]c2c1CCCCC2	-6.476
Cc1ccc(C(=O)N2CCN(c3ccnc4ccsc34)CC2)o1	5.694
Cc1cc2n(n1)CC(CNC1CCN(Cc3ccccn3)CC1)CN2 (stereo not drawn)	-56.82
COc1cccc(CN2CCCCCC2c2cccc(C)c2)c1O (stereo not drawn)	56.55
Fc1cnc(N2CCN3C[C@H](Oc4cccnc4)C[C@H]3C2)nc1.O=C(O)C(F)(F)F.O=C(O)C(F)(F)F.O=C(O)C(F)(F)F	-67.51
Cc1ccc(N2CCC3(CCN(C(=O)c4ccsc4)CC3)C2)nn1	-9.92
CC1CN(Cc2ccccc2)CCCN1CCCS(C)(=O)=O (stereo not drawn)	50.52
Fc1cccc(C2(CNC3CCSC3)CCOCC2)c1 (stereo not drawn)	-47.45
CN(Cc1ncc[nH]1)c1nc(-c2ccccn2)nc2c1CCNCC2	54.09
COc1cccc(CN2C[C@@H]3COC[C@]3(COc3cccnc3)C2)c1.O=C(O)C(F)(F)F.O=C(O)C(F)(F)F	12.68
COCCN1CCCC2(CCN(Cc3nnc(C4CC4)o3)C2)C1=O (stereo not drawn)	-62.36
O=C(C1CNCCO1)N1CCCC(c2ccccc2)(c2ccccc2)C1 (stereo not drawn)	79.21
CC(=O)C1(c2ccccc2)CCN(C(=O)CC2CNCCO2)CC1 (stereo not drawn)	-46.22
O=C(O)C(F)(F)F.O=C(O)C(F)(F)F.c1cc(CN2CCC3(CC2)COC(COCC2CC2)C3)ccn1 (stereo not drawn)	-17.94
Cn1cccc1C(=O)N1C[C@H]2CC[C@@H]1CN(Cc1cscn1)C2	-15.16
CN(CCCOc1ccccc1)C(=O)c1csc(-c2nnc[nH]2)n1	76.91
